Data published in the supplement of paper PMC7695840.

Legend:
[1] = tested on: Staphylococcus aureus MW2 delta-mecA (mecA-); assay: normalized GFP fluorescence (growth of mecA- strain) (fraction of control range); higher = more growth of mecA- strain; conditions: compound concentration: 150 uM; cefoxitin: subinhibitory; fluorescent label: GFP
Summary of the method: (§1)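 Two pre-induced S. aureus MW2 strains, one with the gene labeled by DsRed and one lacking it labeled by GFP, were mixed 1:1 in LB with a subinhibitory antibiotic dose set daily. The mix went at 5 µL/well onto 150 μM compound (1.5% DMSO) in 1536-well plates, single replicate, and grew unshaken 20 h at 37 °C, 90% humidity. DsRed (540/590) and GFP (485/520) values were scaled per plate between single-strain control medians, and plates with high untreated ratios or rows with DsRed/GFP >10 were left out.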

[2] = tested on: Staphylococcus aureus MW2 (mecA+); assay: normalized DsRed fluorescence (growth of mecA+ strain) (fraction of control range); higher = more growth of mecA+ strain; conditions: compound concentration: 150 uM; cefoxitin: subinhibitory; fluorescent label: DsRed
Summary of the method: as §1

Compound	normalized GFP fluorescence [1]	normalized DsRed fluorescence [2]
CC1(C)O[C@@H]2C[C@H]3[C@@H]4CCC5=CC(=O)C=C[C@]5(C)[C@H]4[C@@H](O)C[C@]3(C)[C@]2(C(=O)CO)O1	0.387	1.36
CC1=NN(c2ccccc2)C(=O)C1 [Edaravone (MCI-186)]	0.706	0.531
CC12CCC(CC1=O)C2(C)C (stereo not drawn)	0.212	1.15
COc1cc2nc(N3CCN(C(=O)c4ccco4)CC3)nc(N)c2cc1OC	0.593	0.809
CC(C)c1nc(N(C)S(C)(=O)=O)nc(-c2ccc(F)cc2)c1/C=C/[C@@H](O)C[C@@H](O)CC(=O)O	0.207	0.514
CC(O)(CC(=O)O)CC(=O)O	0.226	0.945
CCN(CC)C(=O)N1CCN(C)CC1	0.599	0.455
CCCCCCCCCC(=O)N[C@@H](Cc1c[nH]c2ccccc12)C(=O)N[C@H](CC(N)=O)C(=O)N[C@@H](CC(=O)O)C(=O)N[C@@H]1C(=O)NCC(=O)N[C@@H](CCCN)C(=O)N[C@@H](CC(=O)O)C(=O)N[C@H](C)C(=O)N[C@@H](CC(=O)O)C(=O)NCC(=O)N[C@H](CO)C(=O)N[C@@H]([C@H](C)CC(=O)O)C(=O)N[C@@H](CC(=O)c2ccccc2N)C(=O)O[C@@H]1C [Daptomycin]	0.013	0.064
Nc1ccc(S(=O)(=O)Nc2ncccn2)cc1	0.475	0.718
Cc1ccc(=O)n(-c2ccccc2)c1 [Pirfenidone]	0.368	0.778
CSCC[C@H](NC(=O)[C@H](Cc1c[nH]c2ccccc12)NC(=O)CCNC(=O)OC(C)(C)C)C(=O)N[C@@H](CC(=O)O)C(=O)N[C@@H](Cc1ccccc1)C(N)=O	0.461	0.68
CN1C2CCCC1CC(NC(=O)c1nn(C)c3ccccc13)C2 (stereo not drawn)	0.718	0.441
Cc1cn([C@H]2C[C@H](N=[N+]=[N-])[C@@H](CO)O2)c(=O)[nH]c1=O	0.317	0.887
NC(=O)Cc1cccc(C(=O)c2ccccc2)c1N [Nepafenac]	0.747	0.818
c1ccc2c(CC3=NCCN3)cccc2c1	0.526	0.668
COc1ccc2cc(CCC(C)=O)ccc2c1	0.292	0.79
CNCCc1ccccn1	0.393	0.969

Compound	normalized GFP fluorescence [1]	normalized DsRed fluorescence [2]
CCOc1ccc(Cc2cc([C@@H]3O[C@H](CO)[C@@H](O)[C@H](O)[C@H]3O)ccc2Cl)cc1 [Dapagliflozin]	0.454	0.557
CN[C@@H]1[C@H](O)[C@H](NC)[C@H]2O[C@@]3(O)C(=O)C[C@@H](C)O[C@H]3O[C@@H]2[C@H]1O	0.198	0.555
CC1(C)S[C@@H]2[C@H](NC(=O)Cc3ccccc3)C(=O)N2[C@H]1C(=O)O	0.0214	0.0849
CNCCCN1c2ccccc2CCc2ccccc21	0.0357	1.99
C[C@]12CCC(=O)C=C1C=C[C@@H]1[C@@H]2CC[C@@]2(C)[C@H]1CC[C@@]21CCC(=O)O1	0.191	0.593
COc1cc(C2Oc3ccc(C4Oc5cc(O)cc(O)c5C(=O)C4O)cc3OC2CO)ccc1O (stereo not drawn) [Silymarin (Silybin B)]	0.34	0.987
CN1C(C(=O)Nc2ccccn2)=C(O)c2ccccc2S1(=O)=O [Piroxicam (Feldene)]	0.0173	0.661
COc1cc(N)c(Cl)cc1C(=O)NC1CCN(CCCOc2ccc(F)cc2)CC1OC (stereo not drawn)	0.458	0.643
CCC[C@H](NC(=O)[C@@H]1[C@H]2CCC[C@H]2CN1C(=O)[C@@H](NC(=O)[C@@H](NC(=O)c1cnccn1)C1CCCCC1)C(C)(C)C)C(=O)C(=O)NC1CC1 [Telaprevir (VX-950)]	0.0337	1.39
Cc1ncc([N+](=O)[O-])n1CC(O)CCl (stereo not drawn)	0.488	0.705
Cc1cc(-c2ccccc2)nnc1NCCN1CCOCC1	0.44	0.611
Cc1cccc(C)c1OCC(C)N (stereo not drawn)	0.344	1.02
COC(=O)Nc1nc2cc(Sc3ccccc3)ccc2[nH]1	0.378	0.601
Oc1ccc(O)cc1	0.379	0.882
COc1cc(Nc2c(C#N)cnc3cc(OCCCN4CCN(C)CC4)c(OC)cc23)c(Cl)cc1Cl [Bosutinib (SKI-606)]	-0.0247	0.727
CC(=O)OCC(=O)[C@@]12OC(C)(C)O[C@@H]1C[C@H]1[C@@H]3C[C@H](F)C4=CC(=O)C=C[C@]4(C)[C@@]3(F)[C@@H](O)C[C@@]12C	0.439	0.736
O=C1CN2Cc3c(ccc(Cl)c3Cl)N=C2N1	0.237	0.896
